Experimental data reported in PubChem BioAssay AID1974 (The Scripps Research Institute Molecular Screening Center, 2009).
About 3,200 (1.1%) of roughly 300,000 compounds were called active. The list comes from a sample in which actives are over-represented; it also holds similar structures and randomly drawn compounds. Values without a mark were called inactive.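 Rule for the calls: active = inhibition above the campaign mean inhibition plus 3 SD (cut at about 35% in these data); inactive = the rest.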

Target: Glutathione S-transferase omega-1 (Homo sapiens) (UniProt P78417)
Experiment: inhibitors of recombinant GSTO1, primary screen, counter-screen for RBBP9 inhibitor project, biochemical, fluorescence polarization (AID 1974);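 note: 0% = GSTO1-1 with DMSO and 100% = wells lacking GSTO1-1 enzyme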
Conditions: recombinant GSTO1, activity-based probe fluorescence polarization; at 5.96 µM; active compounds read high

Glutathione S-transferase omega-1 (Homo sapiens), sequence (P78417 whole entry, looked up): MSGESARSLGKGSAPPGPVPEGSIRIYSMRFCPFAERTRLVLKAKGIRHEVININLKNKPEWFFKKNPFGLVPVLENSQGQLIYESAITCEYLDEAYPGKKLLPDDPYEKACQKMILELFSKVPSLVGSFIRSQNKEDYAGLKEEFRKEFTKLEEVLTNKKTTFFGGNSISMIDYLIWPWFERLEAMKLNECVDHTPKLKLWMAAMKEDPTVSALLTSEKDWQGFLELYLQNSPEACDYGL

Compound	inhibition
CC(C)(C)C(=O)COC(=O)c1cc(S(=O)(=O)N2CCCCC2)ccc1N1CCOCC1	-0.05%
CC(=O)N(C)c1ccc(NC(=O)C(F)(F)F)cc1	2.55%
COc1ccc(S(=O)(=O)N2CCOCC2)cc1NC(=O)CSc1ncnc2ccccc12	38.4% (active)
O=C(CNC(=O)c1cccnc1)N/N=C/c1cccnc1	-0.23%
O=C(CSc1nc(=O)n2ccccc2n1)Nc1ccc2c(c1)OCCO2	3.74%
CO[C@@H]1[C@@H](OC(N)=O)[C@@H](O)C(Oc2ccc3c(O)c(NC(=O)c4ccc(O)c(CC=C(C)C)c4)c(=O)oc3c2C)OC1(C)C (some centres undefined)	2.82%
CCOc1ccc(C(c2c(C)[nH][nH]c2=O)c2c(C)[nH][nH]c2=O)cc1OCC	23.6%
CC/C(=N/Nc1ccccc1)c1cnnc(SC)n1	46.9% (active)
COC1=C(N2CCOCC2)C(=O)c2ccccc2C1=O	57.8% (active)
O=C(Cc1ccc(Br)cc1)NCCN1CCOCC1	-0.16%
Cc1cc(C)cc(NC(=O)COc2coc(CN3CCN(c4ccccc4)CC3)cc2=O)c1	-4.3%
O=[N+]([O-])c1ccc(S(=O)(=O)Nc2cccc(-c3ccc(N4CCCC4)nn3)c2)cc1	-8.25%
[O-][n+]1ccc(OCc2ccccc2)cc1	10.9%
CCN(CCCNC(=O)CCn1c(=O)[nH]c2ccsc2c1=O)c1ccccc1	0.71%
COc1ccc(C(CCN(Cc2ccc(OC)c(OC)c2)C(=O)CCl)c2ccccc2)cc1 (centres undefined)	87% (active)
CCOC(=O)c1c(-c2ccccc2)oc2cc(Br)c(O)c(C=O)c12	0.6%
Cc1cc(C)cc(NC(=O)NCc2ccccn2)c1	0.33%
COc1ccc(S(=O)(=O)NCCCc2ccccc2)cc1	6.84%
O=S(=O)(Nc1ccc(O)c2ccccc12)c1ccc(OC(F)(F)F)cc1	67.3% (active)
Cc1cc(C(=O)N/N=C/c2ccc(O)c([N+](=O)[O-])c2)c(C)n1-c1ccc(F)cc1	23.2%
O=C(c1nnc(-c2ccc(Cl)cc2)o1)C1CCCC1	-2.2%
CC1CCC(CN2CCN=C2N(C)C)CC1 (centres undefined)	1.09%
CCOc1ccc(/C=N/NC(=O)CSc2ccccn2)cc1O	1.26%
O=C(c1cc(C(=O)N2CCN(c3ccc(F)cc3)CC2)cc([N+](=O)[O-])c1)N1CCN(c2ccc(F)cc2)CC1	2.3%
